Source: PubChem BioAssay (National Center for Advancing Translational Sciences (NCATS))
Compounds with a hit are over-represented: about 5.3% of the library has one in this group of screens.
HCV inhibitor – qHTS Assay for Inhibitors of Hepatitis C Virus (HCV); Huh7.5.1 HCVcc-Cre infection, luciferase reporter, 44 h; Potency, µM (series often up to 41.8 µM), without a hit: at the highest dose activity change, negative = inhibition, usual class: inhibitors; 3.4% of 340,000 active; AID 651820, 2012; active = well fitted inhibition curve with a large enough effect; inconclusive = small, poorly fitted or top-dose-only effect, or another doubt; inactive = no such curve, though single readings can be large or run the other way
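Infectious HCV cell culture screen: compound-treated cells (1,000/well, pre-plated 4 h) are infected with HCVcc-Cre at roughly 0.5 moi and grown 44 h. Infection is quantified by luciferase signal after 15 min substrate incubation at room temperature.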
FMDV inh – High Throughput Screening for Foot and Mouth Disease Virus Antivirals; 1.2% of 410,000 active; FMDV antiviral cell-based qHTS; AID 1159524, 2015; Potency, µM (highest dose often 57.9 µM), inactives show at the highest dose activity change, negative = inhibition, most hits filed as inhibitors; calls by dose curve; tested in HEK293T cells; also: read-out not given here; nearly all actives have a fitted effect of over 45% in size
Vaccinia mCherry – qHTS for Stage-Specific Inhibitors of Vaccinia Orthopoxvirus: mCherry Reporter Primary qHTS; Vaccinia virus mCherry reporter infection, fluorescence; Potency, µM (highest dose often 36.5 µM), without a hit: top-dose activity change, negative = inhibition, actives largely listed as inhibitors; 0.63% of 310,000 active; AID 720579, 2013; calls by dose curve; tested in A549 cells; also: nearly all actives have a fitted effect of over 35% in size
LASV entry inh – qHTS for Inhibitors of binding or entry into cells for Lassa Virus; Lassa virus pseudotype entry inhibition, cell reporter; Potency, µM (doses to about 37.9 µM), for inactives: at the top dose activity change, negative = inhibition, usual class: inhibitors; 1.2% of 300,000 active; AID 540256, 2011; calls by dose curve; tested in HEK293 cells; also: nearly all actives have a fitted effect of over 50% in size
VACV Venus inh – qHTS for Stage-Specific Inhibitors of Vaccinia Orthopoxvirus: Venus Reporter Primary qHTS. AID 720580, 2013. Potency, µM (highest dose often 36.5 µM), for inactives: at the highest dose activity change, negative = inhibition, usual class: inhibitors. Vaccinia virus Venus reporter expression, fluorescence. 0.46% of 330,000 active; calls by dose curve; tested in A549 cells; also: nearly all actives have a fitted effect of over 30% in size
MARV entry inh – qHTS for inhibitors of binding or entry into cells for Marburg Virus; 1.8% of 300,000 active; Potency, µM (top dose mostly 37.8 µM), for inactives: top-dose activity change, negative = inhibition, most hits filed as inhibitors; AID 540276, 2011; Marburg virus pseudotyped entry inhibition, cell reporter; calls by dose curve; tested in HEK293 cells
An asterisk follows results filed as active; i = inactive; ? = inconclusive; . = no result given; [ ] = remark or other dose. % is scaled to controls: 0 for no effect and ±100 for the full control effect; potency is read from the fitted curve at half-maximal effect.

SMILES	HCV inhibitor	FMDV inh	Vaccinia mCherry	LASV entry inh	VACV Venus inh	MARV entry inh
NC(=O)c1ccc(NC(=O)c2ccc(COc3ccccc3Br)cc2)cc1	-1.7%	14.3%	-5.9%	15.0%	5.3%	-10.7%
CCOc1ccc2nc(NC(=O)CSc3nc4c(c(=O)n(C)c(=O)n4C)n3C(C)C)sc2c1	?	22.4µM*	-3.7%	-8.5%	-3.1%	?
Cc1ccc2c(c1)CN(CCNC(=O)c1n[nH]c3c1CCCC3)CC(C)O2 (configuration not stated)	.	2.6%	-9.7%	.	-5.7%	.
NC(=S)N=Nc1c(O)n(CCCl)c2ccc(Br)cc12	?	-17.5%	?	-14.5%	?	-21.3%
COCCN(Cc1ccccc1)C(=O)c1cccc(S(=O)(=O)N2CCCc3ccccc32)c1	10µM*	6.1%	.	.	.	.
O=C(CSc1ccc(S(=O)(=O)N2CCOCC2)cn1)Nc1ccc(OC(F)F)cc1	5.9%	-34.9%	.	.	.	.
CNC(=O)c1cc(-c2ccc(F)cc2)cc(-c2ccc(S(=O)(=O)N3CCCC3)cc2)c1N	.	.	.	8.88µM*	.	.
CCc1ccc(S(=O)(=O)Nc2ccc(O)c3c(=O)cc(-c4ccccc4Cl)oc23)cc1	3.7%	36.1%	-8.9%	.	-29.9%	.
COc1ccc(OC)c(C(c2nnnn2C2CCCC2)N2CCN(c3ccccc3)CC2)c1 (configuration not stated)	-24.1%	-5.4%	.	?	-31.2%	10µM*
CCOc1cc(S(=O)(=O)n2cc(-c3ccc(F)cc3)c(N)n2)cc(OCC)c1OCC	6.31µM*	?	.	?	?	?
N/C(=N\OC(=O)c1ccc(Cl)cc1Cl)c1ccc(Cl)cc1	5.3%	0.0%	5.2%	?	4.5%	?
O=C(Nc1cccc(Cl)c1)Nc1cc(S(=O)(=O)N2CCCCC2)ccc1Cl	11.2µM*	?	-24.8%	?	?	3.98µM*
Cc1ccc(NC(=O)COc2cccc(C)c2C)cc1S(=O)(=O)N1CCCCCC1	6.31µM*	?	i	11.2µM*	-5.0%	?
O=C(/C=C/c1ccc(Cl)cc1)Nc1cc(S(=O)(=O)N2CCOCC2)ccc1N1CCOCC1	?	-15.7%	?	4.47µM*	?	?
Cc1cc(NC(=O)c2cccc(Br)c2)n[nH]1	13.4%	67.2%	-6.3%	.	-6.7%	.
CCN(CC)S(=O)(=O)c1ccc2c(c1)c(=O)c(C(=O)N1CCN(c3ccccc3OC)CC1)cn2C	.	6.1%	1.2%	-0.6%[46.1 µM]	4.8%	8.5%[46.1 µM]
Cc1sc2ncnc(Sc3ccccc3C(=O)O)c2c1C	-26.6%	2.8%	-2.2%	-3.1%	-13.2%	14.3%[46.1 µM]
COc1ccc(-c2cc3nc(C)n(N)c(=O)c3s2)cc1	7.9%	7.94µM*	.	.	.	.
COc1ccc(-n2nc(C(=O)c3cccs3)cc(-c3nc4ccccc4[nH]3)c2=N)cc1	11.2µM*	6.3%	.	3.5%	.	0.9%
Cc1ccccc1C(=O)N1[C@@H](C(C)C)COc2cc(Br)ccc2S1(=O)=O	-10.2%	39.8µM*	-15.4%	.	-9.6%	9.95µM*
COCCCNc1ncnc2c1sc1nc(-c3ccco3)c3c(c12)CC(C)(C)OC3	?	-29.7%	-13.0%	?	-11.1%	-19.6%
Nc1nc(C2CCOCC2)cs1	7.1%	-4.5%	.	.	.	.
CCCCCn1c(N2CCN(Cc3ccccc3)CC2)nc2c1c(=O)[nH]c(=O)n2C	10µM*	-0.5%	.	?	.	-27.4%
O=C(Cn1ncc(Cl)c(Cl)c1=O)Nc1ccc2c(c1)OCO2	?	35.5µM*	.	.	.	.
C(=C\c1ccccc1)/CSc1nnc(-c2ccccn2)n1Cc1ccco1	10µM*	0.0%	?	?	?	?
C/C=C/COC(=O)c1[nH]c2c(c1C)C(=O)CC(c1ccc(N(C)C)cc1)C2 (configuration not stated)	5.62µM*	-20.7%	-26.7%	.	-19.8%	.
